The values below come from PubChem BioAssay (NCATS).

Results filed as inconclusive are left out. Activity calls are given as the source filed them. Calls come from the whole dose curve; as a rule, active = well fitted inhibition curve with a large enough effect; inconclusive = small, poorly fitted or top-dose-only effect; inactive = flat fitted curve, though single readings scatter.

For this assay, the system named is CRL-7250. Briefly: qHTS assay to identify novel small-molecules to repurpose for Merkel cell carcinoma treatment (AID 1296009). Note: nearly all actives have a fitted effect of over 60% in size. As to conditions: MCC and control cell lines, CellTiter-Glo viability, 72 h; at 44.8 µM (top of the series) unless noted. The method in brief: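 CellTiter-Glo luminescence after 72 hr compound exposure at 37 degree celsius gave cell viability. Libraries NPC and MIPE were run as 8- and 11-point dose responses; RLUs normalized to DMSO (negative) and no-cell (cytotoxicity) controls.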
Regarding `CCC(=O)O[C@]1(C(=O)SCF)[C@H](C)C[C@H]2[C@@H]3C[C@H](F)C4=CC(=O)C=C[C@]4(C)[C@@]3(F)[C@@H](O)C[C@@]21C`, the compound was classed as inactive. For the compound `CCN(CC)C(=O)c1cccc(C)c1`, the call was inactive. In the case of `CN1CCCCC1CCN1c2ccccc2Sc2ccc(S(C)=O)cc21` (configuration not stated) it was “inactive”. In the case of `O=c1[nH]c2cc(C(F)(F)F)c(N3CCOCC3)cc2n(CP(=O)(O)O)c1=O` it was “inactive”; in that of `Cc1cn([C@H]2C[C@H](F)[C@@H](CO)O2)c(=O)[nH]c1=O`, “inactive”; in that of `CN1[C@@H]2CC[C@H]1CC(OC(=O)c1c[nH]c3ccccc13)C2` (some centres not stated), “inactive”. With `NCCc1cnc[nH]1` the entry was “inactive”; with `Nc1c2c(nc3ccccc13)CCCC2`, “inactive”; with `Oc1ccc(O)cc1`, “inactive”. Take `Clc1ccc(C(Cn2ccnc2)OCc2c(Cl)cccc2Cl)c(Cl)c1` (configuration not stated): the compound was called inactive. As to `CCCCOc1cc(C(=O)OCCN(CC)CC)ccc1N`, the result was inactive.

For `C[C@@H](C1=C(CCN(C)C)Cc2ccccc21)c1ccccn1`, the compound was called inactive.

For `Cc1c(C(=O)NN2CCCCC2)nn(-c2ccc(Cl)cc2Cl)c1-c1ccc(Cl)cc1`, the compound was called inactive. With `C[C@H]1C[C@H]2[C@@H]3CCC4=CC(=O)C=C[C@]4(C)[C@@]3(Cl)[C@@H](O)C[C@]2(C)[C@@]1(O)C(=O)CO` the entry was “inactive”; with `C=C1c2cccc(O)c2C(O)=C2C(=O)[C@]3(O)C(O)=C(C(N)=O)C(=O)[C@@H](N(C)C)[C@@H]3[C@@H](O)[C@H]12`, “inactive”; with `CSc1ccc(/C=C2/C(C)=C(CC(=O)O)c3cc(F)ccc32)cc1`, “inactive”.

As to `CCN(CCCCOC(=O)c1ccc(OC)c(OC)c1)C(C)Cc1ccc(OC)cc1` (configuration not stated), the call was inactive.

Take `Cn1cc(C(=O)[C@@H]2CCc3nc[nH]c3C2)c2ccccc21`: the call was inactive.

As to `O=C1[C@H]2CCCC[C@H]2C(=O)N1CCCCN1CCN(c2nsc3ccccc23)CC1`, the call was inactive.

Consider `NC(CSCC(=O)O)C(=O)O` (configuration not stated), for which the outcome was inactive.

`CC(=O)OCC(=O)[C@@]1(O)CCC2C3CCC4=CC(=O)CC[C@]4(C)C3[C@@H](O)C[C@@]21C` (some centres not stated): the compound was classed as inactive.

`COc1ccc2[nH]c(S(=O)Cc3ncc(C)c(OC)c3C)nc2n1` (configuration not stated): the outcome was inactive.

Consider `CCCCCCCCCCCCCCCCCCOCC(O)CO` (configuration not stated), for which the compound was classed as inactive. In the case of `C(=C\c1ccccc1)/CN1CCN(C(c2ccccc2)c2ccccc2)CC1` it was “inactive”.

As for `COc1ccc(-c2nc3ccc(C4=NNC(=O)CC4C)cc3[nH]2)cc1` (configuration not stated), the call was inactive.

In the case of `Cc1[nH]c(C)c(Cl)c(=O)c1Cl`, the outcome is “inactive [at 17.4 µM]”. In the case of `NCCNC(=O)c1ccc(Cl)cn1` it was “inactive”; in that of `O=C(c1ccc(F)cc1)C1CCN(CCn2c(=O)[nH]c3ccccc3c2=O)CC1`, “inactive”; in that of `O=C(O)CN(CCOCCOCCN(CC(=O)O)CC(=O)O)CC(=O)O`, “inactive [at 0.588 µM]”.

Turning to `O=C(OCC(COC(=O)c1cccnc1)(COC(=O)c1cccnc1)COC(=O)c1cccnc1)c1cccnc1`, the compound was called inactive. `Cc1c(N(C)C)c(=O)n(-c2ccccc2)n1C`: the compound was classed as inactive.

Take `CC1(C)OC(=O)Nc2ccc(Br)cc21`: the compound was classed as inactive.

For `OC1C(O)C(O)C(O)C(O)C1O` (configuration not stated), the outcome was inactive. With `Cc1cc(C(C)(C)C)c(O)c(C)c1CC1=NCCN1` the entry was “inactive”. Consider `Nc1nc2ncc(CNc3ccc(C(=O)N[C@@H](CCC(=O)O)C(=O)O)cc3)nc2c(=O)[nH]1`, for which the call was inactive. In the case of `OC(C#CCN1CCCC1)(c1ccccc1)c1ccccc1` it was “inactive”; in that of `O=C(O)C1CCC1`, “inactive”.
